Only some compounds are listed: those with a hit (about 9.2% of all), similar ones and a draw of the others.
ELG1 repair inh – inhibitors of ELG1-dependent DNA repair in HEK293T cells; HEK293T ELG1-luciferase reporter, luminescence, 16 h; DNA damage induced by 5-fluorouridine; Potency, µM (doses to about 46.1 µM), for the others: at the top dose activity change, negative = inhibition, actives largely listed as inhibitors; 330,000 tested, 2.3% active; further: on the % scale 0 is the no-effect control and ±100 the full control effect; nearly all actives have a fitted effect of over 55% in size
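HEK293T cells expressing luciferase-tagged ELG1 (2,000/well) received 5-Fluorouridine plus compound or DMSO for 16 hr at 37 °C. Luciferase was read by ONE-Glo luminescence after 30 min at room temperature.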
SMN2 splice enh – enhancers of SMN2 splice variant expression | HEK293 SMN2-luciferase splicing reporter, luminescence, 30-36 h | Potency, µM (top dose mostly 46.1 µM), for inactives: at the top dose activity change, positive = activation, most hits filed as activators | 210,000 tested, 2.8% active | AID 1458; further: % of control where 0% means no effect; nearly all actives have a fitted effect of over 55% in size
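HEK293 cells carry an SMN2 minigene-luciferase reporter in which exon 7 inclusion puts luciferase in frame. Cells were seeded at 2000 cells/well, attached for 10-12 hours, then exposed to compounds for 30-36 hours at 37C before ONE-Glo luminescence.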
FLuc modulator – counter-screen for miR-21 project: firefly luciferase inhibitors or activators; purified FLuc, Km substrates, luminescence inhibition; Potency, µM (titrated, usually from 57.5 µM), inactives show top-dose activity change, negative = inhibition, hits mostly inhibitors; 360,000 tested, 6.9% active;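 further: plate controls were vehicle for no effect and reference inhibitor for full effect; nearly all actives have a fitted effect of over 55% in size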
Target sequence (P08659 whole entry, looked up): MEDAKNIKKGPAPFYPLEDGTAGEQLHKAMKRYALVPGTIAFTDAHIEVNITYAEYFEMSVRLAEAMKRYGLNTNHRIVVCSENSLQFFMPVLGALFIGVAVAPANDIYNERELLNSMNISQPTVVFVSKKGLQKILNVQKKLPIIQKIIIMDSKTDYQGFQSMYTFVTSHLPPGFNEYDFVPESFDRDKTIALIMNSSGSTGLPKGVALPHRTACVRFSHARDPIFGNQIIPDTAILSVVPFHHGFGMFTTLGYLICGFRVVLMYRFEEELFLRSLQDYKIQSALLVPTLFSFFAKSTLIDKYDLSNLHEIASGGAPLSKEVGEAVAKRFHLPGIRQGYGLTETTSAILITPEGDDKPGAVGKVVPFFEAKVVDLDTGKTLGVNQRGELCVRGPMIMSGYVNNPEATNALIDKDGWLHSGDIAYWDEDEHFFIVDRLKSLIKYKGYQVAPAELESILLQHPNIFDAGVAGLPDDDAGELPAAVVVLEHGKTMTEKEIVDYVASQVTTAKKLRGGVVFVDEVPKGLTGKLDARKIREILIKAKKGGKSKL
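Purified P. pyralis luciferase (10nM final) with 10uM D-luciferin and 10uM ATP (Km levels) in 50mM Tris acetate pH 7.5, 10mM Mg acetate, 0.01% Tween-20, 0.05% BSA; qHTS 6-point titration, ~60 µM downward; luminescence read.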
ELG1 genotoxic – induces genotoxicity in HEK293T cells with luciferase-tagged ELG1. 330,000 tested, 1.3% active. HEK293T ELG1-luciferase reporter, luminescence, 16 h. Potency, µM (doses to about 46 µM), without a hit: top-dose activity change, positive = activation, hits mostly activators; further: % of control where 0% means no effect; nearly all actives have a fitted effect of over 60% in size
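16 hr compound incubation (37 °C, 5% CO2) of HEK293T cells carrying luciferase-tagged ELG1; luciferase then measured by ONE-Glo luminescence after 30 min at RT.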
Rab9 promoter act – activates the Rab9 promoter; Potency, µM (top dose mostly 9.22 µM), inactives show top-dose activation, negative = inhibition, actives largely listed as activators; Huh7 Rab9 promoter-luciferase reporter, luminescence, 24 h; 320,000 tested, 2.8% active; AID 485297; further: % of control where 0% means no effect; nearly all actives have a fitted effect of over 60% in size
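Huh7 cells stably carrying Rab9 promoter–luciferase reporter, plated 1500 cells/well, compound added after 2 h and incubated 24 h at 37 °C; luciferase luminescence then read after 10 min with detection reagent.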
NPC1 promoter act – activates the NPC1 promoter | Huh7 NPC1 promoter luciferase reporter, 24 h | Potency, µM (titrated, usually from 9.22 µM), for the others: at the top dose activation, actives largely listed as activators | 320,000 tested, 2.4% active | AID 485313; further: % of control where 0% means no effect; nearly all actives have a fitted effect of over 60% in size
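Quantitative HTS used a cell-based reporter: Huh7 cells stably bearing the NPC1 promoter upstream of luciferase were treated with compounds for 24 h, and promoter activation was read as luminescence.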
* hit, by the source's call; ? = inconclusive; · = no result shown; [ ] = dose if it differs, or a comment. The call rests on the fitted dose curve; in most records, active means well fitted curve in the direction sought with a large enough effect; inconclusive means small, poorly fitted or top-dose-only effect, or another doubt; inactive means no such curve, though single readings can be large; an effect the other way counts as inactive or inconclusive. Potency means the concentration at half of the fitted maximal effect.

SMILES	ELG1 repair inh	SMN2 splice enh	FLuc modulator	ELG1 genotoxic	Rab9 promoter act	NPC1 promoter act
COc1ccc(-c2csc(NC(=O)COc3ccc(N(C)S(=O)(=O)c4ccc(C)cc4)cc3)n2)cc1	7.3µM*	-16%[1.84 µM]	-11%	-4%	0%	6%
O=S(=O)(c1ccccc1)c1nnn2c1nc(NCc1ccccc1)c1cc(Cl)ccc12	·	6%	2%	·	·	·
COc1c(Cl)cc(C(=O)NN)cc1Cl	?	·	1%	?	3%	-3%
CNC(=O)c1c(NC(=O)c2nc3ccccc3s2)sc2c1CCC2	?	13µM*	5.4µM*	4.6µM*	2µM*	?
Oc1cc(NCCc2cccnc2)cc2cccnc12	23µM*	·	-2%	-8%	-36%	-32%
COc1ccc(NC(=O)c2cc(-c3ccco3)nc3ccccc23)cc1S(=O)(=O)N1CCOCC1	10µM*	·	?	-4%	1%	0%
O=C(CSc1ccc(-c2nc3ccccc3[nH]2)cn1)Nc1ccc(S(=O)(=O)N2CCCC2)cc1	2%	19%	4.8µM*	-1%	-2%	-4%
COc1cc(C(=O)NCc2ccccc2)ccc1OC(F)F	6%	·	-5%	-4%	-5%	6%
CC1=NNC(=O)C1Cc1ccccc1C (stereo unspecified)	-11%	·	-1%	-9%	-2%	-7%
NC(=O)c1ccc(NC(=O)C#Cc2ccccc2)cc1	?	·	?	-33%	0%	-5%
COc1ccc(/C=C2\COc3ccccc3C2=O)cc1OC	?	-11%	13µM*	-14%	0%	0%
O=C(C1CCN(S(=O)(=O)Cc2ccccc2)CC1)N1CCN(c2ccccc2)CC1	·	·	1%	·	·	·
Cc1onc(-c2c(F)cccc2Cl)c1C(=O)Nc1cccc(S(=O)(=O)NCc2ccco2)c1	?	-19%	0%	-18%	-5%	0%
Cc1ccc(-c2nn(-c3ccccc3)cc2C=C2C(=O)CC(C)(C)CC2=O)cc1	5%	-16%	24µM*	0%	-1%	-2%
COc1ccc(CCN(Cc2cc3cccc(C)c3n3nnnc23)C(=O)c2ccncc2)cc1OC	-4%	-2%	0%	-8%	-11%	-4%
CCOC(=O)c1cnc2ccc(OC)cc2c1NCCc1ccc(OC)c(OC)c1	21µM*	-8%	-19%	-7%	-20%	-5%
COc1ccc(C(=O)Nc2ccc(-c3n[nH]c(=S)o3)cc2)cc1OC	7%	·	?	3%	4%	-3%
O=C(Cc1cccs1)NCc1ccccc1Br	?	·	19µM*	?	4µM*	?
O=C(N/N=C/c1cn(-c2ccccc2)nc1-c1ccc2c(c1)OCCO2)c1ccncc1	?	11µM*	-18%	?	?	?
CCCN(CCC)C(=O)C1CCN(c2ccc(S(=O)(=O)N3CCOCC3)cc2[N+](=O)[O-])CC1	-5%	·	5%	-12%	-7%	-2%
CCOC(=O)CC(=O)COc1nc2cc3c(nc2o1)CCCC3	?	·	13µM*	?	18%	-3%
CCOc1ccc2nc(NC(=O)C3=NNC(=O)CC3)sc2c1	?	?	?	14%	?	20%
CCc1ccc(NC(=O)CSc2nc(C)c(C(=O)Nc3ccc(Cl)cc3)c(-c3ccc(OC)cc3)c2C#N)cc1	·	-7%	2%	·	·	·
Cc1cccc(C(=O)NNC(=O)C23CC4CC(CC(C4)C2)C3)c1O	-12%	·	15µM*	23%	14%	-4%
CCc1ccc2c(CN(C)Cc3ccccc3OC)cc(=O)oc2c1	?	·	17µM*	14%	0%	0%
CCN(CC)CCNC(=O)C1CCN(S(=O)(=O)c2c(C)noc2/C=C/c2ccccc2F)CC1	?	·	2%	-2%	0%	0%
COc1cc(/C=C2/C(=O)NN(c3ccc(Cl)cc3)C2=O)cc(OC)c1O	5%	·	12µM*	0%	-2%	0%

Assay outcomes as filed in PubChem BioAssay.
